The source of these data is PubChem BioAssay AID862 (The Scripps Research Institute Molecular Screening Center, 2007).

Each structure is given as a SMILES string. The campaign covered roughly 190,000 compounds. About 1,700 (0.89%) were called active. This is one part of a sample in which actives are shown more often than they occur. Values without a mark were called inactive.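 The calls were made as follows: active = inhibition above the mean inhibition across all screened compounds plus 3 SD (cut at about 44% in these data); inactive = the rest.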

The assay is described as follows: IL-6 driven STAT3 reporter inhibitors, primary screen, U3A cells, luciferase, luminescence, MLSCN library (AID 862).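 Also: 0% = DMSO only wells and 100% = 100 µM nifuroxazide control wells.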 Conditions: IL-6 STAT3-luciferase reporter, at 5.5 µM, hits give high values, host cell line lacks STAT1.
Broadly, the inhibition is the change of the read-out against control, counted positive when it falls. On to `CCOc1ccc(Br)cc1CSC(=N)N`, for which the inhibition is 34.7%. As to `c1ccc2c(CSCc3nc4ccccc4[nH]3)cccc2c1`, the inhibition is 4.1%. For the compound `N#Cc1nc(Cc2ccccc2)oc1NCCc1ccccc1`, the inhibition is -13.4%.

`COc1cccc(NC(=O)Cn2c3ccccc3c3nc4n(c(=O)c32)CCS4)c1`: the inhibition is 12.7%. Next, `COc1cc(C(=O)NCc2ccc(-n3cccc3)cc2)cc(OC)c1OC`: 6.8%; `O=C(Nc1ccccc1C(=O)N1CCOCC1)c1ccc(CSc2ccccc2)cc1`: 24%. Next, `O=C(Nc1nc2ccccc2s1)c1ccc2c(c1)OCO2`: 61.3% (active). As to `COCCCNC(=O)/C=C/c1ccc(OCc2c(F)cccc2Cl)cc1`, the inhibition is 20%. Next, `Cc1ccc(F)cc1NC(=O)Cc1nn(C)c(=O)c2ccccc12`: 56.3% (active). Next, `CCCCCc1ccc(-c2ccc(OCC)cc2)nc1`: 25.3%; `Cc1cc(C)c2[nH]c(=O)c(CN(Cc3ccccc3)C(=S)NCCCN(C)C)cc2c1`: -4.1%; `O=C(Nc1ccccc1F)c1ccc(Cn2cc(Br)cn2)cc1`: 14.9%. As for `O=C(CP(=O)(c1ccccc1)c1ccccc1)N1CCOCC1`, the inhibition is 6.3%.

Consider `O=C(O)c1cccc(NC(=S)N/N=C/c2c[nH]c3ccccc23)c1`, for which the inhibition was 73.2% (active). As to `CCS(=O)(=O)Nc1ccc(C2=NN(C(C)=O)C(c3cccs3)C2)cc1` (stereo not given), the inhibition is 6.9%.

`COc1cc(NS(=O)(=O)c2ccc(NC(C)=O)cc2)cc(OC)c1`: the inhibition was 38%. Next, `COc1ccc(OC)c(N=Cc2c(O)[nH]c3ccccc23)c1`: 22.7%. In the case of `CCc1ccc(-n2c(SCc3cc(=O)n4cc(Br)ccc4n3)nc3[nH]ncc3c2=O)cc1`, the inhibition was 9.7%. Take `S=c1[nH]nc(Nc2ccccc2)s1`: the inhibition was 12%.

Regarding `O=[N+]([O-])c1ccc2oc(-c3cccc(O)c3)nc2c1`, the inhibition is 1.8%. As to `CN(C)CCNC(CC(=O)Nc1ccc(Cl)c(Cl)c1)C(=O)O` (stereo not given), the inhibition is 5.8%. For `COc1ccc(/C=C/C(=O)c2ccc(NS(=O)(=O)c3ccc(C)cc3)cc2)cc1O`, the inhibition was -5.1%. Next, `Cc1ccc(-c2cn(S(=O)(=O)c3cccc([N+](=O)[O-])c3)nc2N)cc1`: 12.3%. Next, `O=C(O)CCc1nc2cc(Cl)ccc2n(Cc2ccccc2)c1=O`: 2.8%; `Cc1ccc(-n2nc3cc(C)c(NC(=O)c4cccnc4)cc3n2)cc1`: 11.8%; `CCc1cc2c(N3CCN(c4nnc(CC)s4)CC3)ncnc2s1`: 57.3% (active).

Take `O=C(Nc1ccccc1Cc1ccccc1)c1ccc2c(c1)SC1=NS(=O)(=O)CCN12`: the inhibition was -8.5%. Next, `Cc1cc(C)cc(OCC(=O)Nc2ccc(S(=O)(=O)Nc3ccccn3)cc2)c1`: -0.1%. On to `CCCc1ccc(-c2csc(NC(=O)Cc3cccs3)n2)cc1`, for which the inhibition was 43.7% (active).

For `c1c2c(cc3sc(N4CCCCC4)nc13)OCCO2`, the inhibition was 89.7% (active). Next, `c1ccc(-c2[nH]ncc2-c2nc3ccccc3[nH]2)cc1`: 15.2%; `CC(C)CNC(=O)C(=O)NCc1ccccc1`: -0.6%; `Cc1cccc(C)c1NC(=O)C1(N(C(=O)c2ccccn2)c2ccc(O)cc2)CCCCC1`: 0.2%. With `Cc1cc2nc(-c3ccc(NC(=O)c4cccnc4)cc3)oc2cc1C`, the inhibition is 7.8%. Next, `Cc1ccccc1CN(c1ccc(C(=O)NCC2CCCO2)cc1)S(C)(=O)=O` (stereo not given): 1%; `Cc1cc(N/C=C\C(=O)c2ccc(Cl)c(Cl)c2)no1`: -7.8%; `CN(C)S(=O)(=O)c1ccc(NC(=O)COC(=O)c2n[nH]c3ccccc23)cc1`: 49.3% (active). In the case of `O=c1cc(O)c(-c2cccc(C(F)(F)F)c2)c(Cl)[nH]1`, the inhibition is 5.9%. Next, `c1ccc(Cc2cc[n+](Cc3ccccc3)cc2)cc1`: 10.2%; `CCN(CC)c1ccc(/C=N/Nc2nc(C)cc(=O)[nH]2)cc1`: 46.4% (active). With `CC(=O)Nc1ccc(NC(=O)COc2ccc(S(=O)(=O)NC(C)c3ccccc3)cc2)cc1` (stereo not given), the inhibition was 16.1%. With `CCOc1ccc(C(CC(=O)O)n2cnnn2)cc1OC` (stereo not given), the inhibition is 17.4%.

Take `C/C(CC(=O)Nc1cccc(C(F)(F)F)c1)=N\NC(=O)C(=O)NCC(C)C`: the inhibition was 0.3%. In the case of `CCC(=O)Oc1cccc(C(=O)Nc2ccc(-c3nnc(-c4ccco4)o3)cc2)c1`, the inhibition is 11.2%. Next, `CN(c1ccc(OCC(=O)OCC(=O)Nc2cccc([N+](=O)[O-])c2)cc1)S(=O)(=O)c1ccc(F)cc1`: 5.5%; `Cc1[nH]c2ccccc2c1C(=O)COC(=O)c1c(-c2ccccc2)noc1C`: -1.9%. Next, `C=CC[n+]1c(-c2ccc(C)cc2)csc1NNC(=O)Nc1ccccc1`: 46.3% (active); `CC(C)CNC(=O)CC(NCC(C)C)C(=O)O` (stereo not given): 17.2%; `Cc1ccc2nc(-c3ccncc3)cc(C(=O)Nc3ccc4c(c3)OCCO4)c2c1`: 26.4%. Next, `O=C(Oc1ccccc1)c1ccc2nccnc2c1`: 2.6%; `CCOc1ccc(NC(=O)CC2C(=O)N(c3ccccc3)C(=O)N2CCOC)cc1` (stereo not given): -0.8%.

Take `Cc1cc(N2CCN(Cc3ccc4c(c3)OCO4)CC2)n2ncnc2n1`: the inhibition was -1.7%. Turning to `CC(C)Cn1c(N)c(C(=O)COC(=O)CN2C(=O)C3CC=CCC3C2=O)c(=O)n(C)c1=O` (stereo not given), the inhibition was 30.1%. On to `O=C(CSc1nc2ccccc2c(=O)n1CCCO)N1CCc2ccccc21`, for which the inhibition was 12.6%. Next, `Cc1nc(-c2ccc(NC(=O)c3cccs3)cc2)cs1`: 78.1% (active). With `N#Cc1nc(-c2ccc(OCc3ccccc3)cc2)oc1NCCCN1CCOCC1`, the inhibition was 14.7%. Turning to `O=C(O)c1ccccc1-c1ccccc1C(=O)NCc1cccnc1`, the inhibition is -4.3%. Next, `Cn1c(SCC(=O)N2CCCc3ccccc32)nc2ccccc2c1=O`: 62.3% (active); `CCOc1cc(NC(=O)c2ccccn2)c(OCC)cc1NC(=O)c1ccc(OC)cc1`: 13.8%.

Turning to `CSC(=S)N/N=C/c1c[nH]c2ccccc12`, the inhibition is -10.1%. On to `Cc1ccc(N2C(=O)SC(N(CC(=O)O)c3ccc(C)cc3)C2=O)cc1` (stereo not given), for which the inhibition is 0.7%. Next, `Cc1cc(C)c2nc(NC(=O)c3ccc4c(c3)OCO4)sc2c1`: 6.8%; `COc1ccccc1C1SCCN1C(=O)c1ccc([N+](=O)[O-])cc1` (stereo not given): -1.1%. As for `O=C(COC(=O)c1n[nH]c2ccccc12)NCc1ccccc1`, the inhibition was 5.8%. Next, `CCCC(c1nnnn1C(C)(C)C)N1CCN(Cc2ccccc2)CC1` (stereo not given): -0.6%; `CC(=O)Nc1cccc(C(=O)Nc2nc(C)cs2)c1`: 10.2%; `CO/N=C/CC(=O)c1ccc(OC)cc1`: 6.2%. Next, `O=C(Nc1ccc2c(c1)OCCO2)c1ccncc1`: -8.8%; `COc1ccc(C(=O)/C=C/Nc2ccccn2)cc1`: 97.2% (active); `COCCn1c(C)cc(C2=NNC(=Nc3ccc(F)cc3)SC2)c1C`: -33.4%. Consider `COc1ccc(C2=NOC(COC(=O)c3ccc4ccccc4n3)C2)cc1` (stereo not given), for which the inhibition was -2.7%. Consider `COc1ccc(NS(=O)(=O)c2ccc(NC(C)=O)cc2)cc1OC`, for which the inhibition is 47.9% (active).

For `Cc1cc(C(=O)Cn2cnc3cc([N+](=O)[O-])ccc3c2=O)c(C)n1CC1CCCO1` (stereo not given), the inhibition was 8.2%. Next, `Cc1ccc(O)c(-c2cc(C(=O)NCc3ccccc3)[nH]n2)c1`: -0.7%; `COc1ccc(-c2csc(NC(=O)CCCc3cccs3)n2)cc1`: 23.2%. Next, `c1ccc(Nc2nc(N3CCOCC3)c3ccccc3n2)cc1`: 22%; `Cc1ccc(-c2cn3cc([N+](=O)[O-])ccc3n2)cc1`: 86.6% (active). Next, `O=c1[nH]c(CN2CCOCC2)nc2cc(Cl)ccc12`: 4.9%; `COc1cccc(/C=C/c2ccc3ccccc3n2)c1OC(C)=O`: 89.8% (active).

With `CCc1cc2c(NC3CCCC3)ncnc2s1`, the inhibition was 13%.

For the compound `O=C(Nc1ccc2nccnc2c1)c1ccco1`, the inhibition is 14.3%. Next, `COc1cc(SC)ccc1C(=O)Nc1cc(C)ccn1`: 55.6% (active); `Cc1ccc(C(=O)Cc2nnc(C)s2)cc1`: -4.3%.

On to `CN(c1nc2ccccc2n2c(-c3ccco3)nnc12)S(=O)(=O)c1ccccc1`, for which the inhibition is 4.1%. As to `O=C(N/N=C/C=C/c1ccco1)c1cccs1`, the inhibition was -6.8%. Next, `O=c1c2c(nc3nc[nH]n13)CCC2`: -1.5%. Take `Nc1ccc(Nc2ccccc2)cc1`: the inhibition was 18.1%. Take `Cc1cc(=O)oc(C)c1C(=O)N1CCCCC1`: the inhibition was 6.3%.

Take `Cc1cc(NC(=O)CSc2nc3c(cc2C#N)CCCCC3)no1`: the inhibition is -1.5%.

As to `O=C(Nc1cccnc1)c1noc2c1CCCCC2`, the inhibition was 43.9% (active). `CCNC(=S)NNC(=O)c1ccc2ncccc2c1`: the inhibition was 7.8%. Next, `O=c1c2c(nc3cc(-c4cccc(Cl)c4)[nH]n13)CCCC2`: 65.7% (active). Next, `CCOc1ccc(Nc2nc(Cl)nc(N3CCN(c4ccc(OC)cc4)CC3)n2)cc1`: -0.7%. Next, `Cc1nn(CC#N)c(=O)n1N(C)c1ncc(C(F)(F)F)cc1Cl`: 6.6%; `COc1ccc(/C=C/C(=O)OCC(=O)NCc2cccs2)cc1OC`: -9.7%. For `COc1ccc(-c2nc(-c3ccccc3)no2)c(OC)c1`, the inhibition is 102% (active). As for `Cc1cccc(OCCNC(=S)NC(=O)c2cccnc2)c1`, the inhibition was -5%. For `O=C(NCCOc1ccccc1)c1ccccc1`, the inhibition was 20.1%. Next, `CCC(C)NC(=O)c1c(N)n(/N=C/c2cccs2)c2nc3ccccc3nc12` (stereo not given): 81.7% (active); `Cc1cccc(-n2c(Cc3cc(=O)[nH]c(=O)[nH]3)nnc2SCC(=O)Nc2cccc(C(F)(F)F)c2)c1`: 2%.
